# Source: ChEMBL document CHEMBL3988442, “University of Dundee, Small-Polar-MMV Screening Library” (2021)
# About 1,000 (1.4%) of roughly 69,000 compounds showed an effect of 50% or more. This is one part of a sample in which strong results are shown more often than they occur.
# Test system: Leishmania donovani
# Assay: Leishmania intramacrophage assay
# Type: functional, organism-based
# Parameters: scale not given: in the data most compounds retested in dose-response had high values
structure (smiles),measurement,setting,value
OCc1ccc(-c2nccn2CCc2nc3c(s2)CCCC3)o1,Percent Effect,"30.3 µM, […]",-3.192%
O=C(NCCc1ccn(-c2ccc(F)cc2)n1)C1CCCOC1 (configuration not stated),Percent Effect,"30.3 µM, […]",11.22%
CC(NC(=O)N(C)C1CC1)c1ccc(Oc2cccnc2)c(F)c1 (configuration not stated),Percent Effect,"30.3 µM, […]",4.744%
CCN(CC)C(=O)NC(C)c1ccc(Oc2cccnc2)c(F)c1 (configuration not stated),Percent Effect,"30.3 µM, […]",-9.456%
CC(NC(=O)CN(C)C(C)C)c1ccc(Oc2cccnc2)c(F)c1 (configuration not stated),Percent Effect,"30.3 µM, […]",51.39%
C=C(C)COc1cccc(C(=O)N(CC)Cc2noc(C)n2)c1,Percent Effect,"30.3 µM, […]",17.93%
Cc1nc[nH]c1CN(Cc1ccccc1F)C1CC(C)(C)NC(C)(C)C1.O=C(O)CC(O)(CC(=O)O)C(=O)O,Percent Effect,"30.3 µM, […]",53.75%
Cc1nc[nH]c1CN(Cc1ccccc1)C1CC(C)(C)NC(C)(C)C1.O=C(O)CC(O)(CC(=O)O)C(=O)O,Percent Effect,"30.3 µM, […]",45.23%
Cc1cc2c(N)nc(=O)n(CC(=O)Nc3ccccc3)c2s1,Percent Effect,"30.3 µM, […]",6.295%
COc1cccc(NC(=O)Cn2c(=O)nc(N)c3cc(C)sc32)c1,Percent Effect,"30.3 µM, […]",12.79%
Cc1cc2c(N)nc(=O)n(CC(=O)Nc3cccc(Cl)c3)c2s1,Percent Effect,"30.3 µM, […]",52.64%
Cc1nc(CN2CCN(C(=O)NC(C)Cn3ccnc3)CC2)cs1 (configuration not stated),Percent Effect,30 µM,14.72%
CNC(=O)C1CCN(CC(=O)Nc2cc(C(C)C)no2)CC1,Percent Effect,30 µM,21.46%
CS(=O)(=O)NCc1noc2c1CN(C(=O)C1CCC1)CC2,Percent Effect,"30.3 µM, […]",11.5%
CCN1CC(CN(C)Cc2nc(-c3ccoc3)oc2C)CC1=O (configuration not stated),Percent Effect,"30.3 µM, […]",-10.15%
CCN1CC(CN(C)Cc2nc(-c3ccc(F)cc3)oc2C)CC1=O (configuration not stated),Percent Effect,"30.3 µM, […]",13.51%
CCN1CC(CN(C)Cc2nc(-c3ccc(C)o3)oc2C)CC1=O (configuration not stated),Percent Effect,"30.3 µM, […]",59.94%
CN(C)C(=O)C1(c2cnccn2)CCCN1C(=O)Cc1ccsc1 (configuration not stated),Percent Effect,"30.3 µM, […]",25.36%
CCn1c(C)nc2cc(NC(=O)CC3CCN(S(C)(=O)=O)CC3)ccc21,Percent Effect,"30.3 µM, […]",32.47%
CC(C)CCN1Cc2c(C(=O)O)ncn2-c2ccccc2S1(=O)=O,Percent Effect,"30 µM, 30.03 µM",-20.47%
CCN1Cc2c(C(=O)NC)ncn2-c2ccccc2S1(=O)=O,Percent Effect,"30.3 µM, […]",2.291%
CNC(=O)c1ncn2c1CN(CCC(C)C)S(=O)(=O)c1ccccc1-2,Percent Effect,"30.3 µM, […]",54.17%
COc1ccc(CNC(=O)c2ccoc2CN2CCNC(=O)C2)cc1,Percent Effect,"30.3 µM, […]",-8.396%
CC(C)N(C)Cc1cn2c(n1)CN(C(=O)c1ccc[nH]1)CC2,Percent Effect,"30.3 µM, […]",13.65%
Cc1cc(-c2cnc(C(C)C)nc2CN(C)C(=O)c2ccccn2)on1,Percent Effect,"30.3 µM, […]",10.54%
CC(C)N(C)CCCNC(=O)c1cnn(C(C)(C)C)c1C(F)(F)F,Percent Effect,"30.3 µM, […]",10.25%
FC(F)(F)c1cccc(OC2CCN(Cc3ncc[nH]3)CC2)c1,Percent Effect,"30.3 µM, […]",17.17%
OC1(CN2CCC(Oc3cccc(C(F)(F)F)c3)CC2)CNCCOC1 (configuration not stated),Percent Effect,"30.3 µM, […]",78.32%
FC(F)(F)c1cccc(OC2CCN(Cc3ccccn3)CC2)c1,Percent Effect,"30.3 µM, […]",-24.32%
OC1(CN2CCC(Oc3cccnc3)CC2)CNCCOC1 (configuration not stated),Percent Effect,"30.3 µM, […]",-1.613%
FC(F)(F)c1cccc(OC2CCN(Cc3c[nH]cn3)CC2)c1,Percent Effect,"30.3 µM, […]",0.2013%
OC1(CNCCN2CCc3ccccc32)CNCCOC1 (configuration not stated),Percent Effect,"30.3 µM, […]",12.43%
Nc1cc(C(=O)N2CCC(Oc3cccc(C(F)(F)F)c3)CC2)ccn1,Percent Effect,"30.3 µM, […]",3.315%
O=C(c1ccncc1)N1CCC(Oc2cccc(C(F)(F)F)c2)CC1,Percent Effect,"30.3 µM, […]",7.291%
CC(N)C(=O)N1CCC(Oc2cccc(C(F)(F)F)c2)CC1 (configuration not stated),Percent Effect,"30.3 µM, […]",75.62%
OC1(CN2CCC(Oc3cccc(C(F)(F)F)c3)CC2)CCNC1 (configuration not stated),Percent Effect,"30.3 µM, […]",100.3%
OC1(CN2CCN(c3cccc(C(F)(F)F)c3)CC2)CNCCOC1 (configuration not stated),Percent Effect,"30.3 µM, […]",51.12%
OC1(CN2CCCC2)COCCN(c2cc(C(F)(F)F)ccn2)C1 (configuration not stated),Percent Effect,"30.3 µM, […]",29.85%
CCC[C@H]1CN(S(C)(=O)=O)C[C@@H]1NC(=O)CCCn1ccnc1,Percent Effect,"30.3 µM, […]",-3.317%
CC(C)CCN(C)C(=O)c1cc(CN2CCC(O)CC2)on1,Percent Effect,"30.3 µM, […]",25.01%
O=C(CS(=O)(=O)Cc1nnnn1C1CC1)NCC1CC1,Percent Effect,"30.3 µM, […]",7.259%
Cc1ccc2cccc(C(=O)NCC3CCN(C(C)C)C3)c2n1 (configuration not stated),Percent Effect,"30.3 µM, […]",6.487%
Cc1cccc(CN2CCC3(CCN(c4ccccn4)C3)C2=O)c1.O=C(O)C(F)(F)F (configuration not stated),Percent Effect,"30 µM, 30.03 µM",41.53%
CC1=N[C@@]2(CC[C@@H]3CN(Cc4ccccc4F)C[C@@H]32)C(=O)N1CC1CC1.O=C(O)C(F)(F)F,Percent Effect,"30 µM, 30.03 µM",16.75%
CN1CCN(C)c2cc(NC(=O)c3cc[nH]n3)ccc2C1,Percent Effect,"30.3 µM, […]",24.5%
COc1ccc(OC)c(C2CCN(C(=O)CCc3n[nH]c(N)n3)C2)c1 (configuration not stated),Percent Effect,"30.3 µM, […]",25.04%
NC(=O)NC(=O)CCSCc1cc(F)cc2cccnc12,Percent Effect,"30.3 µM, […]",50.58%
CNC(=O)NC(=O)CCSCc1cc(F)cc2cccnc12,Percent Effect,"30.3 µM, […]",2.728%
NC(=O)CCSCc1cc(Br)cc2cccnc12,Percent Effect,"30.3 µM, […]",18.7%
CC(C)CN1C[C@H]2CCN(C(=O)NC3CCCC3)CC[C@H]2S1(=O)=O,Percent Effect,"30.3 µM, […]",5.795%
Cc1noc(CCCC(=O)N2CCNC(=O)C2)n1,Percent Effect,"30.3 µM, […]",12.24%
COCC(=O)NCc1cc(=O)n2c(n1)CN(Cc1ccncc1)CCC2,Percent Effect,"30.3 µM, […]",55.54%
COCC(=O)NCc1cc(=O)n2c(n1)CN(CC1CC1)CCC2.O=C(O)C(F)(F)F,Percent Effect,"30.3 µM, […]",0.4082%
COCC(=O)NCc1cc(=O)n2c(n1)CN(C)CCC2.O=C(O)C(F)(F)F,Percent Effect,"30.3 µM, […]",39.76%
COCC(=O)NCc1cc(=O)n2c(n1)CN(Cc1ccoc1)CCC2,Percent Effect,"30.3 µM, […]",10.68%
COCCN1CCCn2c(nc(CNC(=O)COC)cc2=O)C1.O=C(O)C(F)(F)F,Percent Effect,"30.3 µM, […]",69.63%
COCC(=O)NCc1cc(=O)n2c(n1)CN(Cc1ccsc1)CCC2,Percent Effect,"30 µM, 30.03 µM",13.56%
COc1ccccc1CNC(=O)c1[nH]ncc1Cl,Percent Effect,"30.3 µM, […]",-12.27%
COc1ccc(CNC[C@@]2(COc3cccnc3)C[C@@H](O)[C@@H](O)C2)cc1.Cl,Percent Effect,"30.3 µM, […]",14.18%
Cc1nc2ccnn2c(C)c1CCC(=O)N1CCN2CCCCC2C1 (configuration not stated),Percent Effect,30 µM,11.28%
O=C(C1CCCCC1)N1CCCC([C@@H]2C[C@H](C(F)F)n3ncnc3N2)C1 (some centres not stated),Percent Effect,"30.3 µM, […]",0.241%
Cc1nc(N(C)CCCc2nccn2C)c2c(C)nn(C)c2n1,Percent Effect,"30.3 µM, […]",1.733%
